The text below walks through data of PMC4336329 (PLoS ONE, 2015).

The whole screen tested about 310,000 compounds, of which about 14,000 (4.5%) showed an effect of 50% or more. Effects have a minus sign here. The sample holds strong results, similar compounds and a random draw of the others, so the mix is not that of the screen.
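Further: peak tail current of the secondary pulse compared with the same well before compound.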

The target of the test is human ether-à-go-go-related gene (hERG) potassium channel (human, UniProt Q12809). Briefly: primary screen, population patch clamp on CHO cells stably expressing hERG; higher = less effect of the substance.
human ether-à-go-go-related gene (hERG) potassium channel, sequence (Q12809 whole entry, looked up): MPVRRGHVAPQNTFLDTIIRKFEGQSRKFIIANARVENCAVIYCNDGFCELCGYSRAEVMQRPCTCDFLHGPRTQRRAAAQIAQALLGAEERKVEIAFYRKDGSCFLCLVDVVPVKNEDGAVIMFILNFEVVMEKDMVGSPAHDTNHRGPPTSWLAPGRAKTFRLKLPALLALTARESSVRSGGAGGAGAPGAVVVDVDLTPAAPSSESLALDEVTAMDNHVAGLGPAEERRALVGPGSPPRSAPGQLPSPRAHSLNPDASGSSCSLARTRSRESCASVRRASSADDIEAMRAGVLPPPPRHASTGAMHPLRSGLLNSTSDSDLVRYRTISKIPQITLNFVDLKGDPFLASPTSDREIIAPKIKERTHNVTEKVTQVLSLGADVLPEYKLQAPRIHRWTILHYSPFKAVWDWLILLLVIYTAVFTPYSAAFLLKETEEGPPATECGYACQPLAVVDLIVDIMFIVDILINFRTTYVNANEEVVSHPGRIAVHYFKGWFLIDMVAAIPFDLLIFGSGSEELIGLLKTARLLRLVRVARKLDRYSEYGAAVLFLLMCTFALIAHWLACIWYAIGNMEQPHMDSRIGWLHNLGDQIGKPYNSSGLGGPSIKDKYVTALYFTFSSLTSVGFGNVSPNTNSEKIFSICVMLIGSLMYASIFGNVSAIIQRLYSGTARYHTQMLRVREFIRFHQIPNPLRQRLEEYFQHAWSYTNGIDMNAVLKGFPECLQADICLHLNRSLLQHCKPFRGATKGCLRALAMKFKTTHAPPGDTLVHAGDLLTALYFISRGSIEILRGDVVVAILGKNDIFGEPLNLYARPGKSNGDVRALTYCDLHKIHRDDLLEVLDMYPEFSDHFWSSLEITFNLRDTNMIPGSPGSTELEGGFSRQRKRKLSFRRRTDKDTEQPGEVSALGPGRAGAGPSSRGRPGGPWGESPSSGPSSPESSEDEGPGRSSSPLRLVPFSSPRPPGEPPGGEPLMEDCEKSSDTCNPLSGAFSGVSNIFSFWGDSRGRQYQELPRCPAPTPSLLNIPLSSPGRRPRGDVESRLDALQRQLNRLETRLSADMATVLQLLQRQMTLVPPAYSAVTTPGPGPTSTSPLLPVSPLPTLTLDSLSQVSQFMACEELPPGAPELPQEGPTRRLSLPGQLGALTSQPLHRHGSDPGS
For `Cc1ccc2c(c1)C1CN(C)CCC1N2Sc1ccccc1[N+](=O)[O-]` (centres unmarked), the “hERG current change (%, negative = inhibition) at 10uM” value is -62.8%. For `O=C(c1cccs1)N1CCC(c2nc3ccccc3s2)CC1` the value was -57.2%. With `CCOC(=O)C1CCCN(c2c(N3CCN(C)CC3)c(=O)c2=O)C1` (centres unmarked) the figure was 8.41%.

For `CC(=O)c1cccc(NC(=O)CCNC(=O)c2ccccc2Cl)c1`, the “hERG current change (%, negative = inhibition) at 10uM” value was 11.4%.

Turning to `CCn1ccnc1CN1CCc2c([nH]c3ccccc23)C1C(C)(C)C` (centres unmarked), the “hERG current change (%, negative = inhibition) at 10uM” value is listed as -59.7%. With `CCCCCCNS(=O)(=O)c1ccc(Cl)s1` the figure was -12.9%. As to `COc1cccc(NC(=O)CN(C)C(=O)c2ccc(N3CCOCC3)c([N+](=O)[O-])c2)c1`, the “hERG current change (%, negative = inhibition) at 10uM” value is reported as -37.6%. With `O=C(CSc1nccc(=O)[nH]1)Nc1ccc2c(c1)OCCO2` the figure was 51.6%; with `COc1ccc(F)cc1C(=O)C1CCCN(Cc2cnc(N3CCCC3)s2)C1` (centres unmarked), -29.4%. `Cc1cc(C)cc(CC2CC(=O)N(c3cc(C)on3)C2=O)c1` (centres unmarked): the “hERG current change (%, negative = inhibition) at 10uM” value is reported as 0.808%. On to `O=C(NC(Cc1ccccc1)C(=O)O)/C(=C\c1ccc(F)cc1)NC(=O)c1ccccc1` (centres unmarked), for which the “hERG current change (%, negative = inhibition) at 10uM” value is given as 11.1%. With `O=C1CN(C(=O)c2cc3ccccc3oc2=O)C(c2ccc(F)cc2)c2cc(F)ccc2N1` (centres unmarked) the figure was -32.1%. For `CC(C)Cc1nnc(NC(=O)CCC(=O)N2CCC3(CC2)OCCO3)s1` the value was 12.3%; for `CCCOc1ccccc1C1CC(=O)NC2=C1C(=O)CCC2` (centres unmarked), -1.24%; for `CCOC(=O)C1(Cc2cccc(Cl)c2)CCCN(C(=O)c2cnn(CC)c2)C1` (centres unmarked), -6.39%.

`CCc1ccc2[nH]c(=O)c(CN(CCN(CC)CC)C(=O)Nc3ccccc3OC)cc2c1`: the “hERG current change (%, negative = inhibition) at 10uM” value is on record as -76.5%.

Take `Clc1ccc(-c2csc(=Nc3cccnc3)n2CCCn2ccnc2)cc1Cl`: the “hERG current change (%, negative = inhibition) at 10uM” value is listed as -67.3%. On to `CC(C)c1ccc(NNC(=O)C2CCC2)cc1`, for which the “hERG current change (%, negative = inhibition) at 10uM” value was 3.84%. With `N=c1c(C(=O)NCc2ccco2)cc2c(=O)n3ccccc3nc2n1CC1CCCO1` (centres unmarked) the figure was -76%; with `O=C(/C=C/c1ccco1)NCC1COc2ccccc2O1` (centres unmarked), -0.808%; with `c1ccc(OCCCCN2CCOCC2)cc1`, -14.5%. For `CCCN1C2CCCC1CC(NC(=O)c1cccc(OC)c1)C2` (centres unmarked) the value was -16.4%; for `CCCn1cnc2cc(NCc3cccs3)ccc21`, -10.9%.

In the case of `Cn1c(CCc2ccccc2)nnc1SCC(N)=O`, the “hERG current change (%, negative = inhibition) at 10uM” value is 15.3%. For `CC(=O)OCCn1c(C)[n+](CCOC(C)=O)c2cc(Cl)c(Cl)cc21.[I-]` the value was 14.7%; for `COc1ccc(C2=NOC(Cn3nc(C(=O)NCc4ccccc4OC)cc3-c3ccccc3)C2)cc1` (centres unmarked), -16.2%; for `Cc1cc2ncn(/N=C/c3ccc([N+](=O)[O-])o3)c2cc1C`, -0.858%.

With `Cc1ccc(N2C(=O)Nc3ccc(Br)cc3C2(O)C(=O)NCCN(C)C)cc1C` (centres unmarked), the “hERG current change (%, negative = inhibition) at 10uM” value was 21.4%. With `CCOC(=O)C1=NN(C(=O)Cc2ccccc2)C(O)(C(C)(C)C)C1` (centres unmarked) the figure was 9.74%. For `COc1ccc(CCN(C)C/C=C/c2ccccc2)cc1OC` the value was -64.6%; for `O=C(O)c1ccc2ccccc2c1O.OCc1cc(C(O)CNCCCCCCOCCCCc2ccccc2)ccc1O` (centres unmarked), -45.5%; for `Cc1[nH]oc(=O)c1N=Nc1ccc2[nH]c(=O)[nH]c2c1`, 7.93%. Turning to `CCc1c(C)nc(SCC(=O)Nc2cccc(Br)c2)[nH]c1=O`, the “hERG current change (%, negative = inhibition) at 10uM” value is recorded as 16.3%. For `CCCCn1c(=O)n(Cc2cccc(F)c2)c(=O)c2c1ncn2Cc1ccco1` the value was -14.7%. For the compound `O=C(O)c1cc(-n2[nH]c(=O)c3ccccc3c2=O)ccc1Cl`, the “hERG current change (%, negative = inhibition) at 10uM” value is given as 21.3%. For `CCOc1ccccc1-n1nnnc1SCC(=O)NCC1(N2CCOCC2)CCCCC1` the value was -67.7%; for `Cc1cccc(OCCCCn2c(CO)nc3ccccc32)c1`, -5.5%. Take `CCN(CC)S(=O)(=O)c1ccc(NC(=O)COC(=O)c2ccc(NC(=O)CC#N)cc2)cc1`: the “hERG current change (%, negative = inhibition) at 10uM” value is on record as 20.5%. For `CCOC(=O)Nc1ccc(S(=O)(=O)Nc2cc(C)on2)cc1` the value was 6.84%. For `CCN(C(=O)CSc1nc2ccccc2c(=O)n1C(C)COC)C1CCS(=O)(=O)C1` (centres unmarked) the value was -22.8%; for `COc1ccccc1OCC(=O)N1CCCC(N2CCN(c3ccc(F)cc3)CC2)C1` (centres unmarked), -52.9%. For `COc1ccc(-c2[nH]ncc2CN2CCC(OCc3ccccc3)CC2)c(F)c1` the value was -80.7%.

As to `O=c1[nH]c(=O)n(CCc2ccccc2)c(O)c1C=NCCCn1ccnc1`, the “hERG current change (%, negative = inhibition) at 10uM” value is -2.66%. For `COc1ccc(NC(C)=O)cc1S(=O)(=O)NC(C)c1ccc(-n2ccnc2)cc1` (centres unmarked) the value was -3.74%.
